# Out of some 1,500 compounds screened, about 430 (29%) were called active. The list is a sample of the results. Potency and affinity values are given separately. Unmarked numbers belong to inactive results. The rule behind the calls is not given here.
# Assay: insulin secretion activators without glucose, dose response, counter-screen for glucose-dependent insulin secretion activators, cell-based, INS-1E, Gaussia luciferase, luminescence, cherry-pick (AID 977606);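 note: 0% = median of neutral control wells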
# Conditions: INS-1E Gaussia luciferase insulin secretion, no glucose, 100% = twice neutral-control luminescence; series mostly up to 35 µM; activation: at the top concentration
row,SMILES,activation
1,O=C(N1CCOCC1)N1CCN(c2ccccn2)CC1,11.2%
2,CC1CC(C)CN(CC(O)COCc2ccccc2F)C1 (stereo not drawn),-3.98%
3,CCN(Cc1ccncc1)C(=O)c1cccc(S(=O)(=O)N2CCCCC2)c1,7.23%
4,COc1ccc(N2CCN(C(c3cccs3)C(C)NC(=O)C(=O)N3CCOCC3)CC2)cc1 (stereo not drawn),49.4%
5,O=C(NNC1CCN(Cc2ccccc2)CC1)c1ccccc1,-7.54%
6,CC(NC1CCN(Cc2ccccc2)CC1)c1ccc(F)cc1 (stereo not drawn),-0.389%
7,CN(Cc1ccc(OCC(O)CN(C)Cc2ccccc2)cc1)Cc1nccn1C (stereo not drawn),6.67%
8,CC(Oc1ccccc1Cl)C(=O)Nc1ccc(S(=O)(=O)Nc2nccs2)cc1 (stereo not drawn),2.94%
9,CCNc1nc(NC(C)CC)nc(ON=C(C)C)n1 (stereo not drawn),7.53%
10,Cc1cc(=O)oc2c3c(cc(OCC(=O)NC(C)C)c12)OC(C)(C)CC3,2.56%
11,O=C(O)COc1ccc2c3c(c(=O)oc2c1)CCC3,2.84%
12,O=c1[nH]c2ccccc2nc1-c1nnnn1C1CCCC1,11.3%
13,CCOc1ccc(OCCC(=O)N(CC)CC(=O)NCc2cccs2)cc1,-7.63%
14,CC(O)c1nc2ccccc2n1C1CCCCC1 (stereo not drawn),-9.74%
15,COc1ccc(N2C(=O)CC(Sc3nc(C)cc(C)c3C#N)C2=O)cc1 (stereo not drawn),-7.36%
16,O=C(Nc1ccccc1Oc1ccsc1C(=O)O)c1ccccc1F,3.53%
17,COc1cc(C(=O)Nc2cc(C(F)(F)F)ccc2N2CCOCC2)ccc1OCC(=O)N1CCOCC1,0.175%
18,Cc1cc(C)nc(NC(N)=NCCc2c[nH]c3ccccc23)n1,-15.7%
19,CCOC(=O)c1[nH]cnc1C(=O)NC(C)C,-12.7%
20,O=C1c2[nH]nc(-c3ccccc3)c2C(c2ccccc2)N1c1ccccc1 (stereo not drawn),9.7%
21,NS(=O)(=O)c1ccc(CNC(=O)c2cc(S(=O)(=O)N3CCOCC3)ccc2N2CCCC2)cc1,6.71%
22,CCOc1ccc2oc(=O)cc(CN3CCOCC3)c2c1,5.59%
23,CCCNC(=O)c1ccccc1NC(=O)COc1ccc(OC)cc1,-5.49%

row,SMILES,activation
1,Cc1cccc(NC(=O)c2ccc(OCc3c(C)noc3C)cc2)c1C,21%
2,COc1ccc(Nc2nc(NCc3cccs3)nc3ccsc23)cc1OC,-8.88%
3,COc1ccc(C(=O)/C=C2\NCCc3cc(OC)c(OC)cc32)cc1OC,-11.3%
4,COC(=O)c1ccc(OC)c(OC2CCCC2)c1,11.1%
5,Cc1cccc2nc(-c3ccco3)c(Nc3ccccc3)n12,3.49%
6,Cc1ccc(C(=O)c2sc(Nc3ccccc3)c(C#N)c2N)cc1,10.1%
7,CNc1ccc2ncc(-c3ccc(OC)c(OC)c3)n2n1,14.6%
8,C/C=C/Cn1c(N2CCCCCC2)nc2c1c(=O)[nH]c(=O)n2C,2.02%
9,CCCCCCn1c(SCC(C)C)nc2c1c(=O)[nH]c(=O)n2C,5.74%
10,CN(Cc1ccccc1)c1nc2c(c(=O)[nH]c(=O)n2C)n1Cc1ccccc1,-4.81%
11,C/C(Cl)=C/CSc1nc2c(c(=O)[nH]c(=O)n2C)n1C(C)C,36%
12,CC(C)CCn1c(N2CCCC2)nc2c1c(=O)[nH]c(=O)n2C,28.9%
13,Cn1c(=O)[nH]c(=O)c2c1nc(NC1CCCC1)n2Cc1ccccc1,-2.64%
14,CCCN1C[C@@H](C)[C@@H](OC)CN(C)C(=O)c2ccc(NC(=O)c3cccc(F)c3)cc2OC[C@H]1C,-6.93%
15,O=C(O)C1Cc2c([nH]c3ccccc23)C(c2ccc3c(c2)OCO3)N1 (stereo not drawn),6.64%
16,COc1cc2c(cc1OC)-c1cc(NCc3ccccn3)nc(=O)n1CC2,-6.24%
17,CCOc1ccc(CCNS(=O)(=O)c2cn(C)cn2)cc1OCC,-10.6%
18,CC(=O)N1CCN(C(=O)COC(=O)c2ccc(S(C)(=O)=O)cc2)CC1,39.2%
19,CC(C)(C)NC(=O)N1c2ccccc2Sc2ccccc21,11.4%
20,CCn1ncc2c1C(=O)NC1c3ccccc3C(=O)N21 (stereo not drawn),0.44%
21,O=C(NNC(=O)c1cc2cc3ccccc3nc2s1)c1cccc(C(F)(F)F)c1,-11%
22,Cc1cc(C)cc(C(=O)NC(=S)Nc2ccc(-c3cc4ccccc4oc3=O)cc2)c1,13.7%
23,C=CCn1c(-c2csc(-c3ccc(OC)c(OC)c3)n2)n[nH]c1=S,-1.01%

row,SMILES,activation
1,COc1ccc(-c2nc(CCl)cs2)cc1OC,5.17%
2,O=C(c1ccccc1)N(C(=O)c1ccccc1)N1CCCC1,3.14%
3,CN(c1ccc(C(=O)N2CCN(Cc3ccccc3)CC2)cc1)S(=O)(=O)c1ccccc1,-21.2%
4,CCCn1nc(NC(=O)c2ccco2)c2cc3ccccc3nc21,4.53%
5,CCn1nc(NC(=O)c2ccco2)c2cc3ccccc3nc21,1.13%
6,O=C1c2cccnc2C(Nc2ccc(F)c(Cl)c2)N1Cc1cccs1 (stereo not drawn),-9.46%
7,CCOc1cc(/C=N/NC(=O)CCn2nnc3ccccc32)ccc1O,15.9%
8,CCOc1ccccc1OCCC(=O)NNC(=O)Cn1nc(C)cc1C,5.71%
9,N#CCc1nn(-c2ccccc2)c2ncnc(N)c12,-0.351%
10,CN(C)CCCN(C(=O)c1ccco1)c1nc2c(F)cccc2s1,3.36%
11,O=C(c1cccnc1)N(Cc1ccccc1)c1ccccc1,24%
12,COc1ccc(-c2nc(N3CCC(C)CC3)[nH]c(=O)c2C#N)cc1,-8.77%
13,COc1ccc(-c2ccc(SCc3cccnc3)nn2)cc1OC,7.88%
14,CC(C)CCN(CC(=O)NCc1ccc(F)cc1)S(=O)(=O)c1ccccc1F,-21.4%
15,O=C(COC(=O)C1CCC1)NC(=O)c1ccccc1,-4.65%
16,O=C(NN(Cc1ccccc1)Cc1ccccc1)c1ccccc1,-14.6%
17,O=C(O)c1ccc(S(=O)(=O)NCc2ccc3c(c2)OCO3)cc1,-2.19%
18,O=C(c1ccc2c(c1)OCO2)N1CCN(S(=O)(=O)c2ccccc2)CC1,-5.95%
19,OC(c1ccc(Cl)cc1)C(CN1CCOCC1)c1ccccc1 (stereo not drawn),-9.66%
20,CC(C)OCC(O)CN1CCC(Cc2ccccc2)CC1 (stereo not drawn),-3.38%
21,COC(=O)CN(c1cccc(C)c1)S(=O)(=O)c1ccccc1,-3.43%
22,COCCNC(=O)c1ccc(N(C)S(=O)(=O)c2ccc(OC)c(OC)c2)cc1,14.3%
23,CCOc1ccc(-c2nc(CSc3nnc(N)s3)cs2)cc1OC,-24.8%

row,SMILES,activation
1,C=CCNC(=O)COc1coc(CN2CCN(C(=O)c3ccco3)CC2)cc1=O,-8.24%
2,C=C[C@@]1(C)CC(=O)[C@]2(O)[C@@]3(C)[C@@H](O)CCC(C)(C)[C@@H]3[C@H](O)[C@H](OC(C)=O)[C@@]2(C)O1,16.2%
3,Nc1nc(N)nc(-c2ccc(Cl)cc2)n1,20.1%
4,Cc1cccc(-c2cc3nc4c(c(N5CCCC(O)C5)n3n2)CCC4)c1 (stereo not drawn),-17.7%
5,C=C1[C@@H](O)[C@H](CC(C)C)N(Cc2ccccc2Br)S1(=O)=O,1.38%
6,Cc1c(NC(=S)NC(=O)c2sc3ccccc3c2Cl)cccc1C(=O)O,-3.09%
7,CCn1nnc(NC(=O)c2sc3ccccc3c2Cl)n1,9.4%
8,Fc1ccc(-c2csc3nnc(SCc4cccnc4)n23)cc1,-10.5%
9,CC(C)(C)OC(=O)N1CCCN(C(=O)c2ccc(Cl)cc2)CC1,-6.9%
10,COc1nc(Nc2ccccc2)nc(OC)n1,18.4%
11,CC1(C)N=C(c2ccccc2)C(c2ccccc2)=N1,-1.46%
12,COc1ccc2nc3ccccc3nc2c1NC(=O)c1ccc(Cl)cc1,21.8%
13,Cc1c(C)n(CCCN(C)C)c2ncnc(Nc3ccccc3)c12,-21.3%
14,COc1ccc(C)c(-n2c(=O)n(Cc3ccccc3)c(=O)c3[nH]cnc32)c1,-3.94%
15,COc1ccc(CCn2nnc(-c3ccc(NC(C)=O)c(Cl)c3)n2)cc1,-1.36%
16,NC(=O)COC(=O)c1ccccc1Oc1ccccc1,2.37%
17,Cc1ccc(OCC(=O)NC(C)c2ccccc2)cc1 (stereo not drawn),9.34%
18,Fc1ccc(-c2cc(C(F)(F)F)nc(-n3cncn3)n2)cc1,21.9%
19,CCOC(=O)Nc1ccc2c(c1)Sc1ccccc1N2C(=O)CCN1CCOCC1,0.499%
20,CCOC(=O)c1cnc2c(cnn2C)c1Oc1ccc(OC)cc1,5.49%
21,CCNc1nc(CC)nc2c1oc1ccccc12,8.28%
22,CCCCn1c(-c2ccncc2)nc2c1c(=O)[nH]c(=O)n2CC(C)C,31.7%
23,COCCn1c(-c2ccc3ccccc3c2)nc2c1c(=O)[nH]c(=O)n2CC(C)C,10.6%

row,SMILES,activation
1,Cc1cc(S(=O)(=O)NCc2cccnc2)ccc1F,-4%
2,Cc1cccn2cc(CCNS(=O)(=O)c3cccs3)nc12,-10.6%
3,COc1cc2ccc(C(C)=NNC(N)=S)cc2cc1OC,-6.54%
4,O=C(Nc1ccnn1C1CCN(C2CCC2)CC1)c1ccccc1Cl,-5.89%
5,CC1Cc2ccccc2N1C(=S)NC(=O)c1cccc(Br)c1 (stereo not drawn),-5.85%
6,O=S(=O)(NCC1CCCO1)c1ccc(Cl)nc1 (stereo not drawn),-8.07%
7,Cc1ccccc1-n1nc2c(c1NC(=O)c1cc3ccccc3oc1=O)CS(=O)(=O)C2,5.15%
8,CC(C)CC(=O)Nc1c2c(nn1-c1ccc(F)cc1)CS(=O)(=O)C2,-0.198%
9,O=C1N(c2ccccc2)c2ccccc2[C@]12C[C@H](O)CO2,-11.7%
10,CC(C(=O)Nc1ccc2[nH]c(=O)[nH]c2c1)N1CCN(Cc2ccc3c(c2)OCO3)CC1 (stereo not drawn),-9.39%
11,O=C(c1ccco1)N1CCN(C2CN(Cc3ccccc3)S(=O)(=O)C2)CC1 (stereo not drawn),-9.32%
12,COc1ccc(-c2nnc3sc(-c4ccco4)nn23)cc1OC,6.22%
13,COc1ccc(-c2nc(C(=O)O)cs2)cc1OC,-3.24%
14,COc1ccc(-c2ccncc2)cc1OC,15.7%
15,Cc1ccc2nc(N3CCN(C(=O)CCCC(=O)O)CC3)nc(-c3ccccc3)c2c1,25.8%
16,COc1ccc(-c2nnn(Cc3nc(N)nc(N4CCOCC4)n3)n2)cc1OC,-2.45%
17,COc1ccc(-c2cc(-c3ccco3)[nH]c(=O)c2C#N)cc1OC,-10.6%
18,CC(C)C(C(=O)NCc1ccco1)N(CC1CCCO1)C(=O)CNS(=O)(=O)c1ccc(F)cc1 (stereo not drawn),8.11%
19,COc1cccc(-n2c(=O)n(Cc3ccccc3)c(=O)c3[nH]cnc32)c1C,1.8%
20,CCOc1nc(NC(=O)NS(=O)(=O)c2cccc(Cl)c2)nc(-c2ccccc2)n1,-0.406%
21,COc1ccccc1-n1cnc2sc(C)c(C)c2c1=O,-11.2%

# Source: PubChem BioAssay AID977606 (Broad Institute, 2014)
